Laboratory results reported in PubChem BioAssay AID492952 (Southern Research Specialized Biocontainment Screening …, 2010).
Among all 2,300 compounds or so, about 1,500 (65%) were called active. No rule for the calls is given here. So high a share suggests a set chosen from earlier hits. The list shows a part of the results. Measured potencies and affinities stand elsewhere.

Experiment: replicating M. tuberculosis growth inhibition, dose response, non-replicating M. tuberculosis project, H37Rv (AID 492952);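 also: Mycobacterium tuberculosis grown in culture; growth inhibition read after a week of incubation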
Conditions: series mostly up to 50 µM

| Compound | outcome |
| --- | --- |
| Cc1nn(C)cc1/C=N/NC(=O)c1sc2ccccc2c1Cl | inactive |
| Nc1nonc1C(=O)NCCN=Cc1cc(Cc2ccccc2)cc(Br)c1O | inactive |
| Cc1cc(C(=O)N/N=C/C=C/c2ccccc2)c(C)o1 | inactive |
| Cc1occc1C(=O)N/N=C/c1ccc[nH]1 | inactive |
| O=C1/C(=C/c2ccco2)CCC1C1CCCC1 (centres undefined) | inactive |
| Cc1cccc2nc(-c3cccnc3)c(NCCC(C)C)n12 | inactive |
| CC1=NN(C(=O)c2ccc(C)o2)C(O)(c2ccccc2)C1 (centres undefined) | inactive |
| Cc1ccc2nc3c(c(N)c2c1)CCN3c1ccccc1 | inactive |
| O=C(CCC1CCCCC1)NCc1cccs1 | inactive |
| CCc1ccc(OCC(=O)c2c(O)c3ccccc3oc2=O)cc1 | inactive |
| C=CCN=C1SC(CC)C(=O)N1S(=O)(=O)c1ccc(C)cc1 (centres undefined) | inactive |
| COc1ccc(CN=C2NN=C(c3ccc(Cl)cc3)CS2)cc1 | inactive |
| c1ccc(Cn2c(SCCN3CCOCC3)nnc2-c2cccnc2)cc1 | inactive |
| O=C(O)c1ccc(CN2C(=O)CSC2=S)cc1 | inactive |
| CN(C)CCN1C(=O)c2oc3ccccc3c(=O)c2C1c1cccc(Br)c1 (centres undefined) | inactive |
| CC12CC3CC(C)(C1)CC(C(=O)N1CCCC1)(C3)C2 | inactive |
| Cc1ccc(NC(=O)COc2ccccc2)cc1Cl | inactive |

| Compound | outcome |
| --- | --- |
| Cc1ccc(NC(=O)CNc2ccc(OC(C)C)cc2)cc1 | inactive |
| CNCc1ccccc1Sc1cc(O)ccc1O | inactive |
| CC1(C)CC(=O)C2=C(C1)OC(N)=C(C#N)C2C#Cc1ccccc1 (centres undefined) | inactive |
| Cc1ccccc1OCCC(=O)OCC(=O)NNC(=O)c1cccs1 | inactive |
| CC1=NN(C(=O)COc2ccccc2C)C(O)(c2ccc(Cl)cc2)C1 (centres undefined) | inactive |
| CCOC(=O)Cc1ccc(NCc2ccc(Cl)cc2)cc1 | inactive |
| Cc1ccc2c(c1)C(=O)C(=O)N2CCCOc1ccccc1 | inactive |
| CC1=CC(C)(C)Nc2ccc(OC(=O)CN3C(=O)c4ccccc4C3=O)cc21 | inactive |
| N=c1oc2ccccc2cc1C(=O)Nc1ccccc1 | inactive |
| c1ccc(OCc2nnc3sc(-c4cccs4)nn23)cc1 | inactive |
| O=c1[nH][nH]c(-c2ccccc2O)c1C(C[N+](=O)[O-])c1cccc(Cl)c1 (centres undefined) | inactive |
| Clc1ccc(OC2CCN(Cc3nc(CC4CC4)no3)CC2)cc1 | inactive |
| CCOc1ccc(OCC(=O)OCc2cc(=O)n3cc(Br)ccc3n2)cc1 | inactive |
| CCOC(=O)Cn1nc(/C=C/c2ccccc2)ccc1=O | inactive |
| O=C(CNC(=O)c1ccccc1)OC1CCCCC1 | inactive |
| COc1ccc(-c2nnn(Cc3ccccc3)n2)cc1 | inactive |
| O=C1CC(Sc2ncccn2)C(=O)N1c1ccccc1C(F)(F)F (centres undefined) | inactive |
